# Compound activity from PubChem.
# This is a sample that favours compounds with a hit; in the whole collection about 7.1% have one here.
# IL1B secr inh: qHTS for Inhibitors of Inflammasome Signaling: IL-1-beta AlphaLISA Primary Screen; AID 743279, 2014; activity change, % at 57.5 µM; 360,000 tested, 4.7% active; THP-1 LPS/ATP IL-1B secretion, AlphaLISA, 16 h; stronger effect = lower value; in the data active = activity change below about -50%; inconclusive = mostly about -30% to -49%; note: % is set by controls: 0 for no effect and ±100 for the full control effect
#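 THP-1 cells pretreated 1 hr with compounds (up to 57.5 uM final), then stimulated with LPS (250 ng/mL final) plus ATP (1.25 mM final); secreted IL-1B measured by AlphaLISA after 16 hr, decreased signal indicating inhibition.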
# ATXN2 expr inh: Primary qHTS for Inhibitors of ATXN expression; Potency, µM (top dose mostly 57 µM), inactives show at the highest dose activity change, negative = inhibition, hits mostly inhibitors; HEK-293 ATXN2-luciferase reporter, luminescence, 24 h; 360,000 tested, 0.72% active; AID 1745845, 2022; note: potency is the fitted concentration of half-maximal effect; % is set by controls: 0 for no effect and ±100 for the full control effect; nearly all actives have a fitted effect of over 55% in size
#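 qHTS (up to 57 uM final) was run with 24 h compound exposure of reporter cells at 37 °C. Each well was multiplexed: SteadyGlo luminescence measured ATXN2-luciferase expression after a fluorogenic Gly-Phe-AFC viability readout (25 uM final).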
# S2 tox: Viability Counterscreen for Primary qHTS for Inhibitors of ATXN expression. S2 cells (HEK-293 line with an ATXN2-luciferase reporter) viability, CellTiter-Fluor protease fluorescence, 24 h. Potency, µM (doses to about 56.7 µM), usual class: cytotoxic. 400,000 tested, 0.49% active. AID 651635, 2014; note: potency is the fitted concentration of half-maximal effect; nearly all actives have a fitted effect of over 40% in size
# MCF10A rereplic: A quantitative high throughput screen for small molecules that induce DNA re-replication in MCF 10a normal breast cells. MCF 10A DNA re-replication, Hoechst nuclear intensity, 48 h. Potency, µM (doses to about 46.1 µM), inactives show at the top dose activity, positive = re-replication, hits mostly activators. 350,000 tested, 2.9% active. AID 624296, 2012; note: potency is the fitted concentration of half-maximal effect; % of control where 0% means no effect; nearly all actives have a fitted effect of over 50% in size
# PINK1 modulator: A Quantitative High throughput Screen to Identify Chemical Modulators of PINK1 Expression; PINK1 immunofluorescence, high-content cytometry, 24 h; Potency, µM (highest dose often 76.6 µM), inactives show top-dose activation (PINK1 increase), usual class: activators; 410,000 tested, 0.2% active; active = well fitted activation curve with a large enough effect; inconclusive = small, poorly fitted or top-dose-only effect; cell line not stated here; note: potency is the fitted concentration of half-maximal effect; % of control where 0% means no effect; nearly all actives have a fitted effect of over 65% in size
#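 PINK1 protein, normally rapidly degraded, was detected by immunofluorescence after 24 hour compound treatment of a stable cell line. Titration data (5 concentrations) came from laser-scanning cytometry, with CCCP-treated wells as controls.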
# SW480 rereplic: A quantitative high throughput screen for small molecules that induce DNA re-replication in SW480 colon adenocarcinoma cells; SW480 DNA re-replication, Hoechst DNA content imaging, 48 h; 340,000 tested, 1.8% active; Potency, µM (highest dose often 46.1 µM), inactives show at the top dose re-replication activation, hits mostly activators; note: potency is the fitted concentration of half-maximal effect; % of control where 0% means no effect; nearly all actives have a fitted effect of over 55% in size
#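 Compounds, transferred as 23 nL by pin tool, were incubated with cells for 48 hr; DNA content per nucleus was then quantified by Hoechst staining and fluorescence plate imaging.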
# Starred values were filed as active, the others as inactive; i = inactive; ? = inconclusive; . = no result shown; [ ] = dose if it differs, or a comment. Unless noted, calls come from the whole dose curve; as a rule, active = well fitted curve in the direction sought with a large enough effect; inconclusive = small, poorly fitted or top-dose-only effect, or another doubt; inactive = no such curve, though single readings can be large; an effect the other way counts as inactive or inconclusive.
SMILES,IL1B secr inh,ATXN2 expr inh,S2 tox,MCF10A rereplic,PINK1 modulator,SW480 rereplic
O=c1cc(-c2ccc(O)cc2)oc2c1ccc1ccccc12,-59*,8%,i,-2%,6%,11%
O=C(NCC(c1cccs1)S(=O)(=O)c1cccs1)c1ccccc1F (configuration not stated),.,3%,?,.,0%,.
C[C@@]12CCC=C[C@H]1[C@H](c1ccc3ccccc3c1Br)N(Cc1ccccc1)C2=O,-55*,?,35µM*,?,-1%,18%
COc1ccccc1/C=N/Nc1cc(N(C)C)nc(N(C)C)n1,-153*,-8%,i,?,1%,?
COc1ccc2nc3sc(C(=O)N4CCN(c5ccc(F)cc5)CC4)cc3cc2c1,.,2%,i,.,0%,.
CC(C)NC(=O)c1ccc2c(c1)N(CC(=O)N1CCCC1)C(=O)C(C)(C)O2,44,-5%,i,2%,3%,-6%
O=C(NCc1ccncc1)c1ccc(N2CCCC2)c([N+](=O)[O-])c1,-3,-21%,i,-2%,0%,-2%
CCN1CCN(c2ccc(S(=O)(=O)N3CCOCC3)cc2NC(=O)/C=C/c2ccc(C)cc2)CC1,?,6%,i,17%,-1%,9%
Cc1ccc(Oc2nc3c(c(=O)n(Cc4ccccc4)c(=O)n3C)n2C)cc1C,.,-1%,i,.,2%,.
O=C(Nc1cc(C(=O)N2CCN(CCO)CC2)c2c(c1)ncn2C1CCCC1)c1ccccc1,.,.,i,.,1%,.
O=C1CCC/C1=c1\s/c(=C\c2cccnc2)c(=O)n1-c1ccccc1,-75*,-12%,i,8%,0%,1%
COc1ccc(C2=NOC(C(=O)NCc3cccs3)C2)cc1OC (configuration not stated),47,-12%,?,1.2µM*,3%,5.2µM*
CCc1nnc(NC(=O)c2sc3nc4c(cc3c2N)CCCCCC4)s1,-72*,13%,.,18µM*,9%,?
Cc1ccc2sc(-c3ccc(NC(=O)/C=C\C(=O)O)cc3)nc2c1,?,37%,.,23µM*,5%,?
O=C(CSC1=Nc2ccccc2C2CC=NN12)Nc1ccc(F)c(F)c1F (configuration not stated),17,-8%,i,21µM*,4%,5%
CCOc1ccc(NCC(=O)Nc2ccc(Cl)cc2C)cc1,-26,-1%,?,?,2%[38.3 µM],?
COc1ccc2c(c1)C(=O)[C@@H](O)[C@H](c1ccc(OC)c(Br)c1)O2,22,-14%,i,?,?,12µM*
Cc1cccc(C(=O)NNC2=C(C(=O)C(F)(F)F)CCC2)c1O,97,?,i,?,16µM*,?
NS(=O)(=O)c1cccc(NC(=O)COC(=O)C2(c3cccc(F)c3)CCCC2)c1,-53*,-4%,i,0%,2%,-3%
COc1cc(OC)cc(C(=O)N/N=C/c2ccc(OC)c(COc3ccc(F)cc3)c2)c1,32,-16%,?,5.8µM*,1%,5.8µM*
COc1ccc(/C=N/NC(=O)c2cccnc2)cc1COc1ccc([N+](=O)[O-])cc1,.,?,i,?,3%,?
CCOc1ccc(N/C(C)=C/C(=O)c2ccc3c(c2)OCCO3)cc1,-77*,55%,i,3%,17%,-3%
CCN(CC)c1ccc(/C=N/NC(=O)c2c(Cl)cnn2C)c(O)c1,69,?,?,12µM*,-1%,?
N/C(=N\OC(=O)COc1ccccc1)c1ccccn1,-8,.,i,4%,0%,18µM*
CC(C)NC(=S)NC(=O)c1ccc(-c2ccccc2)cc1,-57*,7%,i,?,5%,?
SMILES,IL1B secr inh,ATXN2 expr inh,S2 tox,MCF10A rereplic,PINK1 modulator,SW480 rereplic
O=C1c2cc(Br)ccc2N(Cc2ccc(Br)cc2)S(=O)(=O)C1c1cc(Cl)c(Cl)cc1[N+](=O)[O-] (configuration not stated),24,-26%,?,-7%,?,0%
COC(=O)c1ccc(NC(=O)CCn2cccn2)cc1,.,2%,i,.,-1%,.
Cc1ccc(NC(=O)c2cc3c([nH]c2=O)CC(c2ccccc2)CC3=O)cc1 (configuration not stated),.,.,.,.,9%,.
COc1ccc(Cl)cc1NC(=O)Cn1c2ncccc2c(=O)n1-c1ccc(C)c(C)c1,.,.,.,.,0%,.
CC1(C(=O)NS(=O)(=O)c2ccc(Cl)cc2)CCN1C(=O)Cc1ccsc1 (configuration not stated),17,5%,i,.,0%,.
CCc1cccc(C)c1NC(=O)c1cc(C)nc2c1c(C)nn2-c1cccc(Cl)c1C,.,6%,i,.,1%,.
CCN1C(=O)[C@H]2[C@@H](c3ccc(-c4cccc(Cl)c4)c(OC)c3)N3CCCC[C@@]3(C(=O)OC)[C@H]2C1=O,-62*,-25%,i,-2%,2%,20%
N#C/C(=C\Nc1ccc2cn[nH]c2c1)c1nc(-c2ccccc2)cs1,15,-22%,i,16µM*,2%,3%
CCCc1[nH]nc2c1C(c1cccc(OC(=O)c3ccco3)c1)C(C#N)=C(N)O2 (configuration not stated),-62*,-2%,?,?,.,?
O=C(NC(=S)Nc1ccc(-c2ccccc2)cc1)c1ccccc1,-15,3%,i,17%,2%,-4%
COc1ccc(-n2nnnc2C2CCN(S(=O)(=O)c3ccc(C)cc3)CC2)cc1,.,.,.,.,0%,.
CN=CC1=C(O)c2ccccc2C1=O,23,5%,i,13µM*,-3%[38.3 µM],28%
COc1cc(C#N)ccc1OCC(=O)Nc1ccc(C)c(S(=O)(=O)N2CCOCC2)c1,-24,.,i,-2%,2%,-13%
CCCS(=O)(=O)Nc1cc2c(cc1NCc1ccccc1)n(C)c(=O)n2C,.,41%,i,.,4%,.
Cc1csc2nc(-c3cccc(NC(=O)c4cccc(F)c4)c3)cn12,.,?,i,.,-5%,.
O=c1c(-c2cccs2)nc2cnc(N3CCNCC3)nc2n1CCc1ccccc1,.,.,.,.,9%,.
Cc1ccc2nc(NCCc3ccc(Cl)cc3)c3nncn3c2c1,0,-20%,i,-1%,5%,-1%
